Measurements taken from article PMC7862700, “An all-to-all approach to the identification of sequence-specific readers for epigenetic DNA modifications on cytosine”.

Assays:
Experiment in all cases: DAPPL (digital affinity profiling via proximity ligation, sequencing); 10 mM Tris-HCl pH 7.5, 50 mM NaCl, 1 mM DTT, 4% glycerol, room temperature, 30 min; GST-TFs on glutathione beads, 16-mer random dsDNA library, 0.1% formaldehyde crosslink after washing; high values mean tight binding
FEV = target: T1, FEV (Homo sapiens, UniProt Q99581 1-238); details: protein: recombinant; tags: N-terminal GST; dsDNA, one strand shown
T1 sequence: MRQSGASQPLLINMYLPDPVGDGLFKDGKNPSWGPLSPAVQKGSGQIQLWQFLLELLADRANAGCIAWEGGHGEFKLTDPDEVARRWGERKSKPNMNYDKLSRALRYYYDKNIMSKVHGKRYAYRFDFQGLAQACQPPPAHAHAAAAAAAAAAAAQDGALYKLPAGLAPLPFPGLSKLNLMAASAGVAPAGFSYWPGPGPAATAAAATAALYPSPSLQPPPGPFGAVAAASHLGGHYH
Outline: (§1)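 GST fusions of human transcription factors were expressed in yeast and captured with glutathione beads. Once given DNA barcodes and pooled alongside a tag-only sample, they were incubated for 30 min at room temperature with 200 nmole of a random double-stranded 16-mer DNA library in Tris/NaCl/DTT/glycerol buffer, then washed, crosslinked (0.1% formaldehyde), proximity-ligated, PCR-amplified and sequenced on an Illumina NextSeq500. The binding signal of each hexamer is its read frequency for a factor divided by its frequency for the tag-only sample.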

ETV5 = ETV5 (Homo sapiens, UniProt P41161 1-510); details: protein: recombinant; tags: N-terminal GST; dsDNA, one strand shown
Outline: as §1

HSF1 = HSF1 (Homo sapiens, UniProt Q00613 1-529); details: protein: recombinant; tags: N-terminal GST; chain copies: 3; dsDNA, one strand shown
Outline: as §1

SPIC = target: T2, SPIC (Homo sapiens, UniProt Q8N5J4 1-248); details: protein: recombinant; tags: N-terminal GST; dsDNA, one strand shown
T2 sequence: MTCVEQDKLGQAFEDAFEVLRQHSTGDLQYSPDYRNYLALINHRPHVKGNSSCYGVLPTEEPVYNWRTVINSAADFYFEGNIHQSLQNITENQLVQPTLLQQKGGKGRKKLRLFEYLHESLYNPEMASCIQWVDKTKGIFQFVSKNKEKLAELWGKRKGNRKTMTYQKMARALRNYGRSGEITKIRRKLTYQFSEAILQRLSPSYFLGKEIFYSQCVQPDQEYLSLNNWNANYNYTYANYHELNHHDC
Outline: as §1

ELF4 = ELF4 (Homo sapiens, UniProt Q99607 1-663); details: protein: recombinant; tags: N-terminal GST; dsDNA, one strand shown
Outline: as §1

ELK4 = target: T3, ELK4 (Homo sapiens, UniProt P28324-2 1-405); details: protein: recombinant; tags: N-terminal GST; dsDNA, one strand shown
T3 sequence: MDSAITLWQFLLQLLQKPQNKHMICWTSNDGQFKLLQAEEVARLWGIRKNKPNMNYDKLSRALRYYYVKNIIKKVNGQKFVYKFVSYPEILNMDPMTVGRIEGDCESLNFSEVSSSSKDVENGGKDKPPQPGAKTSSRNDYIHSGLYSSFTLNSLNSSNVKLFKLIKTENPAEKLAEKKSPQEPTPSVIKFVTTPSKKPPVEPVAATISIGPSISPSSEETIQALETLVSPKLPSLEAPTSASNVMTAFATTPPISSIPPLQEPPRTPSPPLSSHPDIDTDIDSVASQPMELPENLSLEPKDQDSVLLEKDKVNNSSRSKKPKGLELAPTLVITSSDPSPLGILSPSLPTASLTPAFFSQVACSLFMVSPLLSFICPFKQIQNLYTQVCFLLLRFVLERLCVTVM
Outline: as §1

ELF3 = target: T4, ELF3 (Homo sapiens, UniProt P78545 1-371); details: protein: recombinant; tags: N-terminal GST; dsDNA, one strand shown
T4 sequence: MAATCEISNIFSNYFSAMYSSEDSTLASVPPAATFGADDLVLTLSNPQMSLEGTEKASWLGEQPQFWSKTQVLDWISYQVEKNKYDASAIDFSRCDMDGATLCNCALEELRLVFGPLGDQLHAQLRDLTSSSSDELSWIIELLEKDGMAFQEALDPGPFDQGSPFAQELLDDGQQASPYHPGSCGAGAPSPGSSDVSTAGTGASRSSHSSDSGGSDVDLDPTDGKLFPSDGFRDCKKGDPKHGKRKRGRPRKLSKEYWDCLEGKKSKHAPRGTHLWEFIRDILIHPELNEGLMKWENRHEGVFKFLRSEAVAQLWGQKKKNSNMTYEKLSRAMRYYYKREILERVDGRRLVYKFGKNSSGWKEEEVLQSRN
Outline: as §1

CRX = CRX (Homo sapiens, UniProt O43186 1-299); details: protein: recombinant; tags: N-terminal GST; dsDNA, one strand shown
Outline: as §1

ETV1 = ETV1 (Homo sapiens, UniProt P50549 1-477); details: protein: recombinant; tags: N-terminal GST; dsDNA, one strand shown
Outline: as §1

ERF = target: T5, ERF (Homo sapiens, UniProt P50548 1-548); details: protein: recombinant; tags: N-terminal GST; dsDNA, one strand shown
T5 sequence: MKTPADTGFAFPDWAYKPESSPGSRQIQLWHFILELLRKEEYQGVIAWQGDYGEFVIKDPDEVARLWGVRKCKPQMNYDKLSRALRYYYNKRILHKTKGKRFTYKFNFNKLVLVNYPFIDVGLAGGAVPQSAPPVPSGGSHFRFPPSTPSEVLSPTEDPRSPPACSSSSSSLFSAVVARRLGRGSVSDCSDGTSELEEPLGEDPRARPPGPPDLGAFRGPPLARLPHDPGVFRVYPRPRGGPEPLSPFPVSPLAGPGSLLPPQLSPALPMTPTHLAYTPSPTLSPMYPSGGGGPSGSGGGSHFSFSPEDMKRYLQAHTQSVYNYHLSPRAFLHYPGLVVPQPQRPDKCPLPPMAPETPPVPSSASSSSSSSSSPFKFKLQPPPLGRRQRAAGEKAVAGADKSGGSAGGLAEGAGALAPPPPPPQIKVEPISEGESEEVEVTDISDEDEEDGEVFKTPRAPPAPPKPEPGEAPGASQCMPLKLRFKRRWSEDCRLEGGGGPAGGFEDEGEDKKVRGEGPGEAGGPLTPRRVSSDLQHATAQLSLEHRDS
Outline: as §1

ETV3L = target: T6, ETV3L (Homo sapiens, UniProt Q6ZN32 1-361); details: protein: recombinant; tags: N-terminal GST; dsDNA, one strand shown
T6 sequence: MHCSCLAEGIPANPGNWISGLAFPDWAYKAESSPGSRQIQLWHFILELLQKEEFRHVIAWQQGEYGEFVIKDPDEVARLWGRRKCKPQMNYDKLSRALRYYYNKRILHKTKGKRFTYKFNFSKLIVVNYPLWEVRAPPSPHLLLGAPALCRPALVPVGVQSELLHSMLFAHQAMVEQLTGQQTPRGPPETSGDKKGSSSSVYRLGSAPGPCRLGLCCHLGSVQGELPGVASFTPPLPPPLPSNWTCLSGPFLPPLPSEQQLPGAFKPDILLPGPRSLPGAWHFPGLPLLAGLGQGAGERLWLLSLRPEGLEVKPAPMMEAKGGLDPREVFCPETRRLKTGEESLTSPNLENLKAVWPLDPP
Outline: as §1

ETS2 = target: T7, ETS2 (Homo sapiens, UniProt P15036 1-469); details: protein: recombinant; tags: N-terminal GST; dsDNA, one strand shown
T7 sequence: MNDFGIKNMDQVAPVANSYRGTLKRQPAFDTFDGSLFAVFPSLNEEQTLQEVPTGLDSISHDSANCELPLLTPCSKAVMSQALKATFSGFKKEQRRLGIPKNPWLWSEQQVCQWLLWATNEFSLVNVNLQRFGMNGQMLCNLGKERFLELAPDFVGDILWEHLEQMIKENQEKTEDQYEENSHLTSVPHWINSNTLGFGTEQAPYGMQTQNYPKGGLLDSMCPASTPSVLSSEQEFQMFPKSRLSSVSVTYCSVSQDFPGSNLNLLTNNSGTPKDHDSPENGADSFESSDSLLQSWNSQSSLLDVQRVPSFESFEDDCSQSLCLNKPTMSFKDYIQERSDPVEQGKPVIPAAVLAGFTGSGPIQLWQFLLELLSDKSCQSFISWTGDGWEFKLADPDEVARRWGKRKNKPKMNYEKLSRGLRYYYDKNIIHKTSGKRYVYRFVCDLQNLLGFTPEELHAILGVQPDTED
Outline: as §1

ETV7 = target: T8, ETV7 (Homo sapiens, UniProt Q9Y603 1-341); details: protein: recombinant; tags: N-terminal GST; dsDNA, one strand shown
T8 sequence: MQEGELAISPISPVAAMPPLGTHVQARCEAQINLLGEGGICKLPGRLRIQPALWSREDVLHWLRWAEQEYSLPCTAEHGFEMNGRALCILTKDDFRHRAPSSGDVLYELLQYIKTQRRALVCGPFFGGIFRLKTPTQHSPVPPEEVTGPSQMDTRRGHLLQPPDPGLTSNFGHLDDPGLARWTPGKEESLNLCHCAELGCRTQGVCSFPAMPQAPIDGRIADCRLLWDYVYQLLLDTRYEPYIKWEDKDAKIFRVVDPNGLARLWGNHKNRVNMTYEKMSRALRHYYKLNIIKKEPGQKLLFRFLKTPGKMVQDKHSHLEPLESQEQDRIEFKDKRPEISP
Outline: as §1

ELF5 = target: T9, ELF5 (Homo sapiens, UniProt Q9UKW6-2 1-255); details: protein: recombinant; tags: N-terminal GST; dsDNA, one strand shown
T9 sequence: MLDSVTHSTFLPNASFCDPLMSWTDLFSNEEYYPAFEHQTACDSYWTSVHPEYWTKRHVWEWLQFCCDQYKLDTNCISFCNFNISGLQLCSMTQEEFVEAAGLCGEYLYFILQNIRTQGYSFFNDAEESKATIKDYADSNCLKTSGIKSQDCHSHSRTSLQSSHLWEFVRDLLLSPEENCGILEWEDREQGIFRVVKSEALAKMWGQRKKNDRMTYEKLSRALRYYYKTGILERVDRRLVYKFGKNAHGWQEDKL
Outline: as §1

ETV3 = target: T10, ETV3 (Homo sapiens, UniProt P41162-2 1-143); details: protein: recombinant; tags: N-terminal GST; dsDNA, one strand shown
T10 sequence: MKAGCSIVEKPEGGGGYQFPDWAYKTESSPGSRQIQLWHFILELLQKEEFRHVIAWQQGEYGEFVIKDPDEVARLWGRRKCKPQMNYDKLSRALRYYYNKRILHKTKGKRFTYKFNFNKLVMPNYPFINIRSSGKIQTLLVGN
Outline: as §1

ETV6 = ETV6 (Homo sapiens, UniProt P41212 1-452); details: protein: recombinant; tags: N-terminal GST; dsDNA, one strand shown
Outline: as §1

SPDEF = target: T11, SPDEF (Homo sapiens, UniProt O95238 1-335); details: protein: recombinant; tags: N-terminal GST; dsDNA, one strand shown
T11 sequence: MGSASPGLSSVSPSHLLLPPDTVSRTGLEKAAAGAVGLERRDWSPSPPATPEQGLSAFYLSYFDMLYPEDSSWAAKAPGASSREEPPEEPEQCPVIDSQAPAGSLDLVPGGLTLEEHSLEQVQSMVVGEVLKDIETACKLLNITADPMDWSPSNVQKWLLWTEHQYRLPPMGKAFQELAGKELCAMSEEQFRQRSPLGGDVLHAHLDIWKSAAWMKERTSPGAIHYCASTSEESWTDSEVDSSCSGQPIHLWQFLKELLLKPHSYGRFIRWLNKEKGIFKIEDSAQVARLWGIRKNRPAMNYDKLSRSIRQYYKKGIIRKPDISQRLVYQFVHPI
Outline: as §1

Chain of ETV1 (P50549 whole entry): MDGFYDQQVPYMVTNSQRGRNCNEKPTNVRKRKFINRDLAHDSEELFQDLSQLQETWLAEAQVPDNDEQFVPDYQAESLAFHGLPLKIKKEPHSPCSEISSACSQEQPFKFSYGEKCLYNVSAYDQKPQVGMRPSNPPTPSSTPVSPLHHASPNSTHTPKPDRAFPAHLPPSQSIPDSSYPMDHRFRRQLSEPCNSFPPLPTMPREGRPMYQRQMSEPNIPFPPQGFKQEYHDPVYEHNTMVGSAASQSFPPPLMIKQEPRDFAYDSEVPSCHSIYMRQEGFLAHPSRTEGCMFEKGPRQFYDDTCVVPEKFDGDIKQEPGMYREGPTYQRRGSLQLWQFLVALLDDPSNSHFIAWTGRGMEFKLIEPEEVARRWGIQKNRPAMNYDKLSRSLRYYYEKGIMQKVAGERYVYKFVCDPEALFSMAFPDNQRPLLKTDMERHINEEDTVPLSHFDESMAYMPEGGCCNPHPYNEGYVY
Chain of CRX (O43186 whole entry): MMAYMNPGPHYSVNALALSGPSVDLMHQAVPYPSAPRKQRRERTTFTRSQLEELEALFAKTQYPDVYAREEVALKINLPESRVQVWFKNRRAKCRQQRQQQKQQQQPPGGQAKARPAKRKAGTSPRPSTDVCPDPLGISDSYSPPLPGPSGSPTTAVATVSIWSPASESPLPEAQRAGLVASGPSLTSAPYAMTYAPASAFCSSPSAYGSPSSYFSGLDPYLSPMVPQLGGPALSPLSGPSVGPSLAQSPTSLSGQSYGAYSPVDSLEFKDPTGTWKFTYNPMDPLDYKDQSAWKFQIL
Chain of ELF4 (Q99607 whole entry): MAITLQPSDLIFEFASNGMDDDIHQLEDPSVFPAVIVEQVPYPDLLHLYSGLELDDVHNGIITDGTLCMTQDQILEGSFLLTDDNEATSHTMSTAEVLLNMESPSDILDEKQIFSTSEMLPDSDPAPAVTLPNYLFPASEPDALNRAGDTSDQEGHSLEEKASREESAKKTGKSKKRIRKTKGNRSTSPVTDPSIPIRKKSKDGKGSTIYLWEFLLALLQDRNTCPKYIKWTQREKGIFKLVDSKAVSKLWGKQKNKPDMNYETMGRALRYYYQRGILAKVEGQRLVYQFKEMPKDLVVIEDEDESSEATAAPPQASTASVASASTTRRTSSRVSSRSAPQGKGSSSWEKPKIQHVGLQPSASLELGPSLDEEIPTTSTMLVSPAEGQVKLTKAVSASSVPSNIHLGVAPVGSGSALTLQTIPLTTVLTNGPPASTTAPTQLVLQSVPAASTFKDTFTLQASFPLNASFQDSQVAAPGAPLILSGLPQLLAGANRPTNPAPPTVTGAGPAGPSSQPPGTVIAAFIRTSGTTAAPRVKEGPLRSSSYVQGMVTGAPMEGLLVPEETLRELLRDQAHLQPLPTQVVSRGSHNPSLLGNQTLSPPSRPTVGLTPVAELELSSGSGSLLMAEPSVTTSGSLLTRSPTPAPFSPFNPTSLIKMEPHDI
Chain of HSF1 (Q00613 whole entry): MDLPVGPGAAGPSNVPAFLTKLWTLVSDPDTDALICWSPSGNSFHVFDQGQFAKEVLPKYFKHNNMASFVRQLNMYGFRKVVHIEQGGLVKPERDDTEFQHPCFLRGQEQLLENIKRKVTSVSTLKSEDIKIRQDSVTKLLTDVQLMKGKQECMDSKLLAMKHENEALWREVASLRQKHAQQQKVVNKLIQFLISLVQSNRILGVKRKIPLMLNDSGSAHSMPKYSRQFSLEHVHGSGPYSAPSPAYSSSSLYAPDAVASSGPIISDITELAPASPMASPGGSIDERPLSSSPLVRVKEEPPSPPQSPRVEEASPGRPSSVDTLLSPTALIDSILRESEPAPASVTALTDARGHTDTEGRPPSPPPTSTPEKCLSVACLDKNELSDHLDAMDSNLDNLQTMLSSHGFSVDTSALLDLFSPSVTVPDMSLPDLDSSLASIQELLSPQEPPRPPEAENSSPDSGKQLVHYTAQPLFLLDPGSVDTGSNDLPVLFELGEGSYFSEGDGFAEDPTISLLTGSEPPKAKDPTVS
Chain of ETV6 (P41212 whole entry): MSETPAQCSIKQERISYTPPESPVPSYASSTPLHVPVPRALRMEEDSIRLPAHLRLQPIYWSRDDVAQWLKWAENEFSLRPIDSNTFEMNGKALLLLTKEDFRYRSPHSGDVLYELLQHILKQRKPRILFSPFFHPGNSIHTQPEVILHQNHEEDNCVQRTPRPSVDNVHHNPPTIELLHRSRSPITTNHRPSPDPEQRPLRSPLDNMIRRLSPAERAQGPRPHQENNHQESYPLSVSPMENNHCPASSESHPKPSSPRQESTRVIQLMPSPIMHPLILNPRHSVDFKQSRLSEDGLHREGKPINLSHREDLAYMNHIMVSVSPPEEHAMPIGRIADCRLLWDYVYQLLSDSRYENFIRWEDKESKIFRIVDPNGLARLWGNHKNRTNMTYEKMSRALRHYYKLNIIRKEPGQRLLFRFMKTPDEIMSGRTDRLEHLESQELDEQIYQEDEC
Chain of ETV5 (P41161 whole entry): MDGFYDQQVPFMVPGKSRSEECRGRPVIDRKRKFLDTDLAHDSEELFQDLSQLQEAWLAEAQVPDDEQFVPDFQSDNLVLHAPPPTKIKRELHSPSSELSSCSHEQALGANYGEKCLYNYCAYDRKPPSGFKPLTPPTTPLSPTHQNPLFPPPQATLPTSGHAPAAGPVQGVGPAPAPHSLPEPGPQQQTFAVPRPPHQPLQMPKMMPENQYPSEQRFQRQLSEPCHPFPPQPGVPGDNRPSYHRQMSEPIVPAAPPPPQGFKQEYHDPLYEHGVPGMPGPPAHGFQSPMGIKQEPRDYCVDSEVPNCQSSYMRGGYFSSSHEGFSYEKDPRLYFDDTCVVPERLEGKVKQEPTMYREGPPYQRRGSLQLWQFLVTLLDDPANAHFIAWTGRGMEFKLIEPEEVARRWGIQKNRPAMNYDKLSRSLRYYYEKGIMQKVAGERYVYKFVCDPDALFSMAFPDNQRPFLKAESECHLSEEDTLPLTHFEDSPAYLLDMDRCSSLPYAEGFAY

AGTTCT
binding signal (FEV): 1.1 fold enrichment (6-mer frequency, TF over GST control) | binding signal (ETV5): 1.12 fold enrichment (6-mer frequency, TF over GST control) | binding signal (HSF1): 1.92 fold enrichment (6-mer frequency, TF over GST control) | binding signal (SPIC): 1.1 fold enrichment (6-mer frequency, TF over GST control) | binding signal (ELF4): 1.13 fold enrichment (6-mer frequency, TF over GST control) | binding signal (ELK4): 1.2 fold enrichment (6-mer frequency, TF over GST control) | binding signal (ELF3): 1.17 fold enrichment (6-mer frequency, TF over GST control) | binding signal (CRX): 1.19 fold enrichment (6-mer frequency, TF over GST control) | binding signal (ETV1): 1.03 fold enrichment (6-mer frequency, TF over GST control) | binding signal (ERF): 1.14 fold enrichment (6-mer frequency, TF over GST control) | binding signal (ETV3L): 1.12 fold enrichment (6-mer frequency, TF over GST control) | binding signal (ETS2): 1.17 fold enrichment (6-mer frequency, TF over GST control) | binding signal (ETV7): 1.11 fold enrichment (6-mer frequency, TF over GST control) | binding signal (ELF5): 1.15 fold enrichment (6-mer frequency, TF over GST control) | binding signal (ETV3): 1.18 fold enrichment (6-mer frequency, TF over GST control) | binding signal (ETV6): 1.13 fold enrichment (6-mer frequency, TF over GST control)

TAACTC
binding signal (FEV): 1.1 fold enrichment (6-mer frequency, TF over GST control) | binding signal (ETV5): 1.21 fold enrichment (6-mer frequency, TF over GST control) | binding signal (HSF1): 1.34 fold enrichment (6-mer frequency, TF over GST control) | binding signal (SPIC): 1.25 fold enrichment (6-mer frequency, TF over GST control) | binding signal (ELF4): 1.29 fold enrichment (6-mer frequency, TF over GST control) | binding signal (ELK4): 1.34 fold enrichment (6-mer frequency, TF over GST control) | binding signal (CRX): 1.58 fold enrichment (6-mer frequency, TF over GST control) | binding signal (ETV1): 1.23 fold enrichment (6-mer frequency, TF over GST control) | binding signal (ERF): 1.29 fold enrichment (6-mer frequency, TF over GST control) | binding signal (ETV3L): 1.12 fold enrichment (6-mer frequency, TF over GST control) | binding signal (ETS2): 1.25 fold enrichment (6-mer frequency, TF over GST control) | binding signal (SPDEF): 1.23 fold enrichment (6-mer frequency, TF over GST control) | binding signal (ETV7): 1.22 fold enrichment (6-mer frequency, TF over GST control) | binding signal (ELF5): 1.16 fold enrichment (6-mer frequency, TF over GST control) | binding signal (ETV3): 1.25 fold enrichment (6-mer frequency, TF over GST control) | binding signal (ETV6): 1.3 fold enrichment (6-mer frequency, TF over GST control)
